From PubChem BioAssay AID1645875 (National Center for Advancing Translational Sciences (NCATS), 2021)
Values joined by “and” are separate entries in the source; they are usually repeats but may differ in a detail not shown here. Equal values may be shown once. Inconclusive results are not listed. Active and inactive are the calls of the source. Calls follow the shape of the dose curve; as a rule, active = well fitted inhibition curve with a large enough effect; inconclusive = small, poorly fitted or top-dose-only effect; inactive = no such curve, though single readings can be large or run the other way.

What follows are compounds tested against N-terminal Xaa-Pro-Lys N-methyltransferase 1 (Homo sapiens) (UniProt Q9BV86) (assay: Orthogonal qHTS for Inhibitors of N-terminal methyltransferase 1 (NTMT1): ThioGlo Assay). Details: NTMT1 SAHH-coupled ThioGlo fluorescence, 30 min; series mostly up to 84.5 µM.
Text: Assay Submitter (PI): Rong Huang Ph.D. Purdue University, West Lafayette, IN 47907 The N-terminal methytransferase 1 is the first methyltransferase that methylates protein alpha-N-amines and plays an important role in regulating cell mitosis, chromatin interactions and DNA repair. It is observed to be over-expressed in various cancer patient tissues like malignant melanoma and colorectal cancer tissues. Knockdown of NTMT1 in cancer cells causes cell mitotic defects and enhances sensitivity to DNA damaging chemotherapeutics. […] These critical cellular processes in which NTMT1 is implicated, coupled with emerging links to cellular dysfunction, strengthen the inference that NTMT1 is a compelling novel anticancer target. Progress have been made in understanding the molecular properties of NTMT1 and the biological consequences of protein alpha-N-terminal methylation, but there are no specific small molecule probes available for NTMT1 to fully characterize its MTase activity. To address this unmet need, a panel of assay is created and established to enable quantitative high-throughput screening (qHTS) for novel, potent, and selective small molecule NTMT1 inhibitors. Two orthogonal qHTS that use different reagents (ThioGlo vs. MTaseGlo) are developed for primary robotic screening against the NCATS chemical library of more than 400,000 small molecules. Identified inhibitors are reacquired, validated, and further characterized. […] Early Translation Branch (ETB) National Center for Advancing Translational Sciences (NCATS) National Institute of Health (NIH)
Materials: NTMT1 enzyme, substrate SPKRIA, control peptide RCC1-6 is provided by the Huang laboratory. MTaseGlo Assay: PROTOCOL TABLE; SEQUENCE No. (e.g., 1, 2, 3, etc.); […] (e.g., Cells, Incubation, Reagent, etc.); VALUE; DESCRIPTION 1; Enzyme; 3 uL; Dispense enzyme mixture (final concentrations of 125 nM NTMT1) into Greiner 1536-well black / solid bottom assay plate (Greiner Bio One, Monroe, NC). 2; Compounds; 23 nL; Compounds (at various concentration) and 1uM final concentration of RCC1-6 (SPKRIA) control were transferred via a Kalypsys Pin Tool (Wako USA) equipped with a 1536-slotted pin array (Wako Automation, Richmond, VA). 3; Incubation; 1 min; Incubate at room temperature. 4; Substrate; 1 uL; Dispense 1 uL of substrate solution (100uM SAM, 10uM SAHH, 15uM ThioGlo3 final concentration) was added to the wells bringing the final assay volume to 4uL. The assay plate was covered with metal lids. 5; Detection; Fluorescence; Initial fluorescence readout (background signal) was detected using the ViewLux microplate imager with an excitation filter of 340 nm and 450 nm emission filter. 6; Incubation; 30 min; Assay plates were incubation at room temperature in the dark. 7; Detection; Fluorescence; Final fluorescence readout was detected using the ViewLux microplate imager with an excitation filter of 340 nm and 450 nm emission filter. The data was normalized to the background fluorescence.

Chain of N-terminal Xaa-Pro-Lys N-methyltransferase 1 (Homo sapiens) (Q9BV86 whole entry, looked up): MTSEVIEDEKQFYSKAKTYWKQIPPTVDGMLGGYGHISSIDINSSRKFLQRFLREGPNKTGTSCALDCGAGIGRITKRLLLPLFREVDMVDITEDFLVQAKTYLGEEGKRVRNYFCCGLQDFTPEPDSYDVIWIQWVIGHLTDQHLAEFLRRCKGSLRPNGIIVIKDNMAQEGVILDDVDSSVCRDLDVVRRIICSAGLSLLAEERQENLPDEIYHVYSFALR

Structure (SMILES)	Potency
O=C(O)c1ccnc2cc(-c3nc4ccccc4n3CCN3CCCCC3)sc12	55.5 µM (active)
Nc1ncnc2c1nc(N)n2[C@@H]1O[C@H](CO)[C@@H](O)[C@H]1O	27.8 µM (active)
C[C@]12CC[C@@H]3c4ccc(O)c(O)c4CC[C@H]3[C@@H]1CCC2=O	17.5 µM (active)
COc1cc2c(NC3CCN(C4CCCCC4)CC3)nc(N3CCCCC3)nc2cc1OCCOCCN(C)C	43.5 µM (active)
OCc1ccc(-c2ccc(-c3ccc(CO)s3)o2)s1	19.2 µM (active)
Cc1[nH]c(/C=C2\C(=O)Nc3cc(-c4ccccc4)ccc32)c(C)c1CCC(=O)O	9.87 µM (active)
COc1c(C)c(C(=O)c2ccc(N)c(C(=O)O)c2)n2ccccc12	1.97 µM (active) and 1.75 µM (active)
O=C(Nc1ccccc1)c1ccc(Nc2nnc(-c3ccc(O)cc3)c3ccccc23)cc1	27.8 µM (active)
CN(C)c1ccc(Nc2nc(N)n(C(=O)c3c(F)cccc3F)n2)cc1	4.94 µM (active)
CCn1c(=O)c(-c2ccn[nH]2)cc2c(C)nc(N)nc21	49.4 µM (active)
COc1cc2c(NC3CCN(CC4CCCCC4)CC3)nc(N3CCCN(C)CC3)nc2cc1OCCCN1CCCCC1	43.5 µM (active)
CCOc1ccccc1N1CC(c2nc3ccccc3n2CCCCOc2cc(C)ccc2C)CC1=O (stereo not given)	inactive
COc1cc2c(NC3CCN(C4CCCCC4)CC3)nc(N3CCCN(C)CC3)nc2cc1OCCOCCN(C)C	43.5 µM (active)
COc1cc2c(NC3CCN(C(C)C)CC3)nc(N3CCCN(CC4CCCCC4)CC3)nc2cc1OCCCN1CCCCC1	inactive
COc1cc2nc(N3CCCC3)nc(NC3CC3)c2cc1OC	inactive
COc1cc2c(NC3CCN(CC4CCCCC4)CC3)nc(N3CCCN(C(C)C)CC3)nc2cc1OCCCN1CCCCC1	12.3 µM (active)
COc1cc2nc(N(C)C)nc(NC3CCN(C)CC3)c2cc1OC	inactive
Cc1ccnc(NC(=S)N2CCN(c3cc(C(F)(F)F)cc(C(F)(F)F)c3)CC2)c1	4.35 µM (active)
C[C@]12C[C@H](O)[C@H]3[C@@H](CCC4=CC(=O)CC[C@@]43C)[C@@H]1CC[C@@H]2C(=O)CO	inactive
Cc1ccc(S(=O)(=O)Nc2cnccc2C(=O)Nc2nc(-c3cccc(C)c3)cs2)cc1	inactive

Structure (SMILES)	Potency
CC(C)c1cc2c(c(O)c1O)[C@@]13CCCC(C)(C)C1[C@@H](O)[C@@H]2OC3=O (stereo not given in full)	12.2 µM (active)
Cc1cc(N2CCOCC2)cc2[nH]c(-c3c(NC[C@@H](O)c4cccc(Cl)c4)cc[nH]c3=O)nc12	13.9 µM (active)
N#Cc1ccc(Nc2nc(-c3ccc(O)cc3O)cs2)cc1C(F)(F)F	49.4 µM (active)
Fc1ccccc1CNCc1ccc(-c2ccnc3[nH]ccc23)cc1	49.4 µM (active)
COc1cccc(C2=Nn3c(nnc3-c3ccccc3C)SC2)c1	27.4 µM (active)
CC[N+](CC)(CC)CCOc1cccc(OCC[N+](CC)(CC)CC)c1OCC[N+](CC)(CC)CC	0.614 µM (active)
O=C(/C=C/c1ccc(O)c(O)c1)OCCc1ccccc1	17.3 µM (active)
CC[C@@H](C)Nc1cc(C(=O)NC2CC3CC[C@@H](C2)N3c2ccc(C(=O)C3CC3)cn2)c(C)cc1C(N)=O (stereo not given in full)	35 µM (active)
Cc1cccc(/C=C/c2ccccc2)n1	inactive
COc1cc(N2CCC(O)CC2)ccc1Nc1nc(Nc2ccccc2S(=O)(=O)C(C)C)c2[nH]cnc2n1	19.7 µM (active)
COc1cc(CCc2ccc(OCC=C(C)C)cc2)cc(OC)c1OC	inactive
CCNC(=O)c1noc(-c2cc(C(C)C)c(O)cc2O)c1-c1ccc(CN2CCOCC2)cc1	inactive
COc1ccc2cc3c(NC(=O)c4ccco4)nn(C)c3nc2c1	49.4 µM (active)
Cc1cc(O)c2c(c1)C(=O)c1cc(O)cc(O)c1C2=O	27.4 µM (active)
COc1cc(N2CCN(C(C)=O)CC2)ccc1Nc1ncc(Cl)c(Nc2ccc(N3CCN(C(C)=O)CC3)cc2OC)n1	22.1 µM (active)
C[N+]1(C)CCC(OC(=O)C(c2ccccc2)c2ccccc2)CC1	2.74 µM (active)
COc1cc2nc(N3CCN(C(=O)c4ccco4)C4CCCCC43)nc(N)c2cc1OC (stereo not given)	55.5 µM (active)
CC[C@@H](c1ccc(F)c(F)c1)n1c(C(=O)OC)c(-c2ccno2)[nH]c1=S	6.98 µM (active)
Cc1cc2c(c(=O)[nH]1)OC(C(O)CC(C)C)O2 (stereo not given)	19.7 µM (active)
COc1cc2c(NC3CCN(C(C)C)CC3)nc(N3CCCN(CC4CCCCC4)CC3)nc2cc1OCCCN1CCCC1	12.3 µM (active)
